High-throughput results: PubChem BioAssay, Sanford-Burnham Center for Chemical Genomics
Rows were chosen to be rich in hits. Some 3.1% of all compounds tested hit in one or more screens of this group.
CF NFkB inh: blocks PAF-induced NF-kB reporter in cystic fibrosis cells. KKLEB NF-kB-GFP reporter, GFP fluorescence overnight. inhibition, % at 5 µM. 360,000 compounds, 0.86% hits;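 active = at least 50% inhibition at 5 µM, scaled per plate between neutral and stimulator controls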;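 also: PAF is a Pseudomonas aeruginosa culture filtrate used as stimulus; plate controls were PAF-stimulated DMSO wells for no effect and unstimulated DMSO wells for full effect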
PPC-1+TRAIL kill: compounds killing PPC-1 cancer cells with TRAIL present (potentiator screen, no TRAIL-free arm) | PPC-1 cells + TRAIL, ATPLite viability luminescence | cell killing (% activity), % at 4 µM or 5 µM | 220,000 compounds, 0.41% hits | AID 1443;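 active = cell killing above 50% in the first pass at 4 µM, then a duplicate retest at 5 µM averaging 50% or more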;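 also: plate controls were cells with TRAIL plus DMSO for no effect and medium-only wells lacking cells for full effect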
HIF-2a inh: blocks HIF-2a reporter activity; 786-0 RCC cells HIF-2a reporter, luciferase luminescence, overnight; inhibition, % at 18.8 µM; 360,000 compounds, 0.72% hits; AID 624352;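 active = inhibition of the luminescence signal of 40% or more relative to plate controls, in a single-dose primary screen at 18.75 µM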
Peg3 promoter: inhibitors of Peg3 promoter | AID 588405 | 360,000 compounds, 1.7% hits | HeLa PEG-Prom luciferase reporter, luminescence, overnight | inhibition, % at 20 µM;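 active = inhibition of at least 50% at 20 µM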
C8 TRAIL sens: caspase-8 TRAIL sensitization; 360,000 compounds, 1% hits; inhibition (viability loss, TRAIL sensitization), % at 10 µM; NB7+C8 cells + TRAIL, ATPlite viability luminescence; AID 624354;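 active = compounds causing at least 50% loss of cell viability in the single-dose screen, relative to plate controls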
KKLEB tox: counter-screen for CF NF-kB inhibitors: cytotoxicity; KKLEB CF airway cells viability, ATPlite luminescence, overnight; active compounds read low; cells stimulated with P. aeruginosa culture filtrate; activity change (cytotoxicity), % at 5 µM; 360,000 compounds, 0.36% hits; AID 602141;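 active = corrected activity change at or below -50% at 5 µM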
Mdm2-MdmX confirm: Mdm2/MdmX (human) interaction inhibition, confirmed. shares compounds with HIF-2a inh. SaOS-2 split-luciferase Mdm2/MdmX complementation, luminescence. inhibition, % at 8 µM. 740 compounds, 99% hits. AID 504601;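 active = mean inhibition of the luminescence signal across two replicates at or above 26 percent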
Target sequence (O15151 whole entry, looked up): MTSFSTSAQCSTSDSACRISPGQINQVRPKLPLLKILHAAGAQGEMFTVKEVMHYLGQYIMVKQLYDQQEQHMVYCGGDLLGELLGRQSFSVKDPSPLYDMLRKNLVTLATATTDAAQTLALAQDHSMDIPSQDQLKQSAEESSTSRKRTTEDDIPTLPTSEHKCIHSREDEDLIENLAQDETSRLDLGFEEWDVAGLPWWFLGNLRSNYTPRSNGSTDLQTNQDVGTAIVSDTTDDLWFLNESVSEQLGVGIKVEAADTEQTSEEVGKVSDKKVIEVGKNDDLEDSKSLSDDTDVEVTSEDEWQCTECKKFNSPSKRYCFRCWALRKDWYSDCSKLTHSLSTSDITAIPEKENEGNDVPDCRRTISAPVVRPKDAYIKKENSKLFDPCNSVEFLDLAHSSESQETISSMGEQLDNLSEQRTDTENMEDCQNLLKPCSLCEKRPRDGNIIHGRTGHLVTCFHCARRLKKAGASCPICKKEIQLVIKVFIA
Target sequence (Q00987 whole entry, looked up): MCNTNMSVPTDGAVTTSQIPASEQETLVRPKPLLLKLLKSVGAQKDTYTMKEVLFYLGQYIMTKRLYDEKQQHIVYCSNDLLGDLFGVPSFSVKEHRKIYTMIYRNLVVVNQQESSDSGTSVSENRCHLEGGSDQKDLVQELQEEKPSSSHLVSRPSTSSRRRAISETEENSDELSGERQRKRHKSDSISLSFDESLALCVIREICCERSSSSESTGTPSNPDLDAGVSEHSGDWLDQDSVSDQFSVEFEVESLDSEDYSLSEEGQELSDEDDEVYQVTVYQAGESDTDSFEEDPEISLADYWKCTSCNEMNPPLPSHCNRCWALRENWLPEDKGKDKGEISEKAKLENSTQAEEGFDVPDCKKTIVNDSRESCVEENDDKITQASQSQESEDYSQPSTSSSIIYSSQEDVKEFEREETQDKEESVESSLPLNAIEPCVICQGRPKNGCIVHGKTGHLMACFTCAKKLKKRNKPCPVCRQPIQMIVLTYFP
HIF-2a inh conf: HIF-2a inhibition, single concentration confirmation; AID 651580; 1,800 compounds, 56% hits; inhibition, % at 18.8 µM; 786-0 RCC cells, HIF-2a luciferase reporter luminescence, overnight; shares compounds with HIF-2a inh;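 active = mean inhibition across four replicates of at least 40 percent at the single tested concentration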
HIF-1a cs: HIF-1a inhibition counter-screen for HIF-2a hits | shares compounds with HIF-2a inh | MiaPaCa-2 HIF-1a luciferase reporter, desferoxamine, overnight | inhibition, % at 18.8 µM | 1,800 compounds, 72% hits | AID 651589;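 active = mean inhibition of the reporter signal across four replicates at the single tested dose of 50% or more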
Numbers without * were called inactive; . = not tested or not shown.

SMILES	CF NFkB inh	PPC-1+TRAIL kill	HIF-2a inh	Peg3 promoter	C8 TRAIL sens	KKLEB tox	HIF-2a inh conf	HIF-1a cs	others
Cc1ccc(C(=O)NC(=S)Nc2ccc(-c3cc4ccccc4oc3=O)cc2)c(C)c1	13	-3	81*	48	-9	1	76*	56*
CN(C)CCn1c2ccccc2c2nc3ccc([N+](=O)[O-])cc3cc21	-81	14	-70	-11	21	1	.	.	Mdm2-MdmX confirm=102*
CCOC(=O)c1sc(NC(=O)c2cc(-c3ccccc3)nc3ccccc23)c(C#N)c1C	38	19	3	29	42	-28	.	.	Mdm2-MdmX confirm=98*
CC(C)C(=O)Nc1cccc(COc2cccc(CN(Cc3ccccc3)C(=O)OC(C)(C)C)c2)c1	25	.	3	19	15	-1	.	.
COc1ccc(C/C(N)=N/OC(=O)c2ccc(Cl)cc2)cc1	-14	7	-2	3	3	9	.	.
Cc1ccc(NC(=O)C2=C(c3ccccc3)S(=O)(=O)CCS2(=O)=O)cc1	96*	27	81*	109*	5	-72*	81*	102*	Mdm2-MdmX confirm=103*
CC(C)C[C@H]1CN(CCCC[C@@H]2CNC(=O)C(=O)N2CC2CCCCC2)C(=O)C(=O)N1CC1CCCCC1	.	.	4	.	-19	.	.	.
Cc1ccc(S(=O)(=O)N2[C@H](CC(=O)c3cccs3)OC[C@@H]2C)cc1	.	.	2	.	12	.	.	.
CC(=O)N/N=C\c1cccc(OC/C=C/c2ccccc2)c1	3	.	48*	-71	7	-5	56*	-30
O=C(O)c1[nH]c(-c2ccccc2)c2c1C(=O)N(C1CC1)C2=O	0	.	11	10	0	-2	.	.
COc1ccc(NC(=O)/C(C#N)=C/c2c(C)nn(-c3ccc(F)cc3)c2Cl)cc1OC	17	12	43*	22	6	-3	11	54*
CNC(=O)c1nnsc1S(=O)(=O)c1ccc(Cl)cc1	90*	32	65*	106*	8	-92*	74*	50*	Mdm2-MdmX confirm=104*
O=c1nc(/C=C/c2cc([N+](=O)[O-])ccc2Cl)cc(C(F)(F)F)[nH]1	-4	21	83*	20	6	34	61*	79*
CCc1ccc(C(=O)COC(=O)C2=NN(c3ccccc3)C(=O)CC2)cc1	-21	.	-2	-13	8	7	.	.
CCC(C)(C)c1ccc(OCCCC[n+]2ccccc2)c(C(C)(C)CC)c1	62*	51*	25	93*	15	-50*	.	.	Mdm2-MdmX confirm=103*
COc1cccc(NC(=O)N(C)C[C@H]2Oc3cc(C#Cc4ccncc4)ccc3S(=O)(=O)N([C@H](C)CO)C[C@H]2C)c1	-2	.	43*	17	1	-16	19	38
O=C(CN(c1cccc(C(F)(F)F)c1)S(=O)(=O)c1ccc(Cl)c([N+](=O)[O-])c1)NCc1ccc(F)cc1	9	63*	82*	88*	-8	1	40	105*
N=c1nc(SCCC(=O)O)ss1	-8	-17	69*	6	-3	1	73*	46
O=C(NC1CC2CCCC(C1)N2C(=O)Nc1ccccc1F)C1CC1 (configuration not stated)	0	.	15	26	8	1	.	.
COc1cccc(CN2CC(C(=O)NCCc3cn4cccnc4n3)CCC2=O)c1 (configuration not stated)	12	.	14	-5	-1	0	.	.
Cc1ccc(F)c([C@H]2[C@H]3C=CC[C@@H](C)[C@@H]3C(=O)N2Cc2ccccc2)c1	47	11	42*	30	-4	-13	31	21
O=C(NC1CCCCC1)C(c1ccncc1)N(Cc1ccc(F)cc1)C(=O)c1ccccn1 (configuration not stated)	-17	.	18	9	-10	17	.	.
CCOC(=O)[C@]12CCC=C1N(Cc1ccco1)C(=O)[C@H](CC(=O)NCCC(C)C)C2	.	.	0	.	9	.	.	.
Cn1c(/C=C/c2ccc([N+](=O)[O-])o2)nc2ccccc2c1=O	-11	7	75*	110*	51*	-6	-7	105*	Mdm2-MdmX confirm=102*
CCC(=O)OCCNc1cc(Sc2nc3ccccc3s2)c2nonc2c1[N+](=O)[O-]	-6	-17	53*	99*	-5	15	36	61*
SMILES	CF NFkB inh	PPC-1+TRAIL kill	HIF-2a inh	Peg3 promoter	C8 TRAIL sens	KKLEB tox	HIF-2a inh conf	HIF-1a cs	others
CN1/C(=C/C(=O)c2nc(S(C)(=O)=O)ncc2Cl)C(C)(C)c2ccccc21	95*	-5	91*	111*	67*	-47	.	.	Mdm2-MdmX confirm=103*
Cc1cc(C)c(S(=O)(=O)N(C)CC(=O)N2CCCC2)c(C)c1	30	.	8	0	4	-9	.	.
CCOc1ccc(CCN2C(=O)C(=O)N([C@@H](Cc3ccccc3)CN3CCC[C@H]3CN3C(=O)C(=O)NC[C@@H]3Cc3ccccc3)C[C@@H]2CC(C)C)cc1	.	.	48*	.	7	.	5	103*
OCC[C@H]1C[C@@H](O)[C@H](O)[C@]2(OCc3ccccc32)O1	-5	.	17	6	-1	18	.	.
Cn1c(=S)ccc2ccccc21	9	20	0	-12	-9	12	.	.
COC(=O)c1cc(C)nc2c1c(C)nn2-c1ccccc1	11	.	-56	-42	7	-1	.	.
O=C(CN1C(=O)NC(CCc2ccccc2)C1=O)Nc1ccc(F)c(F)c1F (configuration not stated)	-16	.	13	20	-11	1	.	.
Nc1ccc2oc(-c3cc(Br)ccc3Cl)nc2c1	-26	15	61*	-55	2	17	90*	50
N#C/C(=C/c1cccc(O)c1)C(=O)NCc1ccc(Cl)cc1	19	.	77*	-11	1	-9	30	46
CCCCn1c(SCCN2CCCCC2)nc2c1c(=O)n(C)c(=O)n2C	-5	.	2	0	0	-15	.	.
CC(C)(C)C(=O)N1CCN(c2ccc(NC(=O)c3ccc([N+](=O)[O-])o3)cc2)CC1	56*	.	88*	97*	46	-4	10	81*
COc1cccc(N(C(=O)CCl)C(C(=O)NCCc2ccccc2)c2cccs2)c1 (configuration not stated)	94*	35	93*	109*	96*	-90*	98*	107*
CC(=O)c1cccc(NC(=O)CSc2nc3ccccc3c(=O)n2CCCN2CCOCC2)c1	-12	.	5	-15	-6	-4	.	.
